The panel holds about 83,000 compounds, 20% with a hit somewhere; the sample as a whole holds those more often.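 Method: cells in 96-well plates; compound added at one concentration; 48 h incubation; percent growth measured; values under 10 scored active.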 A number with no mark means an inactive call. Active and inactive are the calls of the source.

Among the test systems are SK-MEL-2 melanoma; EKVX NSCLC; UO-31 renal; TK-10 renal; ACHN renal; CAKI-1 renal; A498 renal; CCRF-CEM leukemia; MOLT-4 leukemia; SN12C renal.
What all share (experiment): NCI-60 one-dose screen, 48 h (100 = growth as untreated, 0 = no growth, -100 = all killed)
Common to all, as to conditions: 10 µM unless noted

In the case of `Fc1ccc(Nc2ccc3c(OCCCN4CCOCC4)cccc3n2)cc1F`, the growth is 95.2% with SK-MEL-2 melanoma; 81.4% in the experiment on EKVX NSCLC; 63.8% with UO-31 renal; 92.4% in the experiment on TK-10 renal; 78.3% in the experiment with ACHN renal; 82.3% in the experiment with CAKI-1 renal. For the same compound, the growth was 69.7% with A498 renal, 69.4% in the experiment on CCRF-CEM leukemia and 53% in the experiment with MOLT-4 leukemia.
For the compound `O=C1C(=O)c2ccccc2C(O)=C1CCCc1ccc(C2CCCCC2)cc1`, the growth with SK-MEL-2 melanoma is 104%; in the experiment with EKVX NSCLC, 60.2%; in the experiment with UO-31 renal, 75.9%; with TK-10 renal, 52.5%; with ACHN renal, 37%; in the experiment on CAKI-1 renal, 19.7%. The growth is 56.7% in the experiment with A498 renal, 9.07% (active) in the experiment on CCRF-CEM leukemia and 29.2% in the experiment with MOLT-4 leukemia.
`N#C/C(=C\c1ccc(-c2ccccc2)o1)c1nc(-c2ccco2)cs1`: the growth was 106% with SK-MEL-2 melanoma; 37.3% in the experiment on EKVX NSCLC; 55.2% in the experiment with UO-31 renal; 55.8% in the experiment with TK-10 renal; 93.4% in the experiment on ACHN renal; 85.2% with CAKI-1 renal. The figures for the growth in the experiment with A498 renal, with CCRF-CEM leukemia and in the experiment with MOLT-4 leukemia were 125%, 95.9% and 98.7%, respectively.
On to `CCSc1sc(-c2ccc(C)cc2)nc1[P+](c1ccccc1)(c1ccccc1)c1ccccc1`, for which the growth in the experiment on SK-MEL-2 melanoma was -56.9% (active); with EKVX NSCLC, 6.99% (active); with UO-31 renal it was -33% (active); in the experiment on TK-10 renal it was -6.69% (active); in the experiment on ACHN renal, -44.8% (active); in the experiment on CAKI-1 renal, -9.03% (active). Further, the growth with A498 renal was -46.1% (active); in the experiment with CCRF-CEM leukemia, 8.77% (active); with MOLT-4 leukemia, -48.8% (active).
With `CC(=O)Cc1nsc(NC(=O)c2ccoc2COc2ccccc2)n1`, the growth in the experiment with SK-MEL-2 melanoma was 107%; in the experiment with EKVX NSCLC it was 91.1%; in the experiment on UO-31 renal it was 77.1%; with TK-10 renal, 107%; in the experiment with ACHN renal, 99.7%; with CAKI-1 renal it was 99.8%. Further, the growth in the experiment with A498 renal was 97.4%; with CCRF-CEM leukemia, 93.2%; in the experiment with MOLT-4 leukemia, 106%.
Consider `CC(=O)NC1=C(C#N)C(c2ccccc2Cl)c2c(ccc3ccccc23)O1` (stereo not given), for which the growth in the experiment on SK-MEL-2 melanoma is 59.2%; in the experiment with EKVX NSCLC, 63.5%; with UO-31 renal it was 49.8%; with TK-10 renal, 141%; in the experiment on ACHN renal it was 65%; in the experiment with CAKI-1 renal, 37.2%. The growth in the experiment on A498 renal is 56.2%; in the experiment with CCRF-CEM leukemia, 60.8%; in the experiment on MOLT-4 leukemia, 50.2%.
With `CNC(=O)c1cc(Oc2ccc3nc(NC(=O)Nc4ccc(Cl)cc4)sc3c2)ccn1`, the growth in the experiment on SK-MEL-2 melanoma is 81.1%; in the experiment on EKVX NSCLC, 53.8%; in the experiment on UO-31 renal it was 62.5%; in the experiment with TK-10 renal, 62.3%; in the experiment on ACHN renal, 64.9%; with CAKI-1 renal, 94.7%. For the same compound, the growth in the experiment on A498 renal is 117%; in the experiment with CCRF-CEM leukemia it was 83.2%; in the experiment with MOLT-4 leukemia, 85.4%.
For the compound `Cc1cc(N2CCCC2)nc(N(CCNc2ccnc3cc(Cl)ccc23)Cc2ccco2)n1`, the growth is 77.1% with SK-MEL-2 melanoma; 36.1% in the experiment on EKVX NSCLC; 28.8% with SN12C renal; 10.8% with UO-31 renal; 63.8% in the experiment on TK-10 renal; 39.6% with ACHN renal. Besides, the figures for the growth with A498 renal, in the experiment on CCRF-CEM leukemia and with MOLT-4 leukemia were 26.9%, 11% and -9.45% (active), respectively.
Turning to `COc1ccc2c(c1)c(-c1nc(-c3cn(C)c4ncccc34)cs1)cn2CCCN1CCCCC1`, the growth with SK-MEL-2 melanoma was 102%; in the experiment on EKVX NSCLC, 61.6%; with UO-31 renal, 62.9%; in the experiment with TK-10 renal, 89.7%; in the experiment with ACHN renal, 1.33% (active); in the experiment on A498 renal, 74.7%. The growth was 2.69% (active) in the experiment with CCRF-CEM leukemia and 23.4% with MOLT-4 leukemia.
On to `O=[N+]([O-])c1cc(S(=O)(=O)c2ccc(F)c([N+](=O)[O-])c2)ccc1F`, for which the growth was 112% with SK-MEL-2 melanoma; 117% in the experiment with EKVX NSCLC; 86.1% in the experiment on UO-31 renal; 119% in the experiment with TK-10 renal; 97.1% with ACHN renal; 109% with CAKI-1 renal. The growth in the experiment on A498 renal is 107%; with CCRF-CEM leukemia, 46.2%; in the experiment with MOLT-4 leukemia, 23.2%.
On to `Cn1cc(-c2nc(-c3c[nH]c4ncccc34)cs2)c2cc(Br)ccc21`, for which the growth in the experiment with SK-MEL-2 melanoma was 77.6%; in the experiment with EKVX NSCLC, 75.2%; with SN12C renal, 87.1%; in the experiment with TK-10 renal it was 63.5%; with ACHN renal, 58.7%; in the experiment with CAKI-1 renal, 78%. The growth in the experiment with A498 renal was 68.4%; in the experiment on CCRF-CEM leukemia, 58.9%; with MOLT-4 leukemia, 69.1%.
In the case of `Fc1cccc(-c2[nH]nc3nc(Nc4cccnc4)sc23)c1`, the growth in the experiment with SK-MEL-2 melanoma was 46.6%; with EKVX NSCLC it was 57%; with UO-31 renal it was 46.2%; in the experiment with TK-10 renal, 77.3%; in the experiment on ACHN renal, 61.5%; in the experiment with CAKI-1 renal, 21.4%. Also, the growth in the experiment on A498 renal is 84.2%; with CCRF-CEM leukemia it was 28.8%; with MOLT-4 leukemia, 48.5%.
On to `CC1(C)C(=O)/C(=C\c2ccco2)C[C@]2(C)[C@H]3CC[C@@H]4[C@@H](C(=O)/C=C/c5ccco5)CC[C@@]4(C)[C@]3(C)CC[C@@H]12`, for which the growth in the experiment on SK-MEL-2 melanoma was -0.219% (active); with EKVX NSCLC, 105%; with UO-31 renal, 58.9%; with TK-10 renal, 107%; in the experiment with ACHN renal it was 19.3%; in the experiment on CAKI-1 renal, 53.9%. Besides, the growth in the experiment with A498 renal is 91.3%; in the experiment with CCRF-CEM leukemia it was 50.6%; with MOLT-4 leukemia, 68.3%.
As for `O=C1c2ccccc2NC(c2cn(-c3ccccc3)nc2-c2cccnc2)N1Cc1ccccc1` (stereo not given), the growth in the experiment on SK-MEL-2 melanoma was 88%; in the experiment on EKVX NSCLC, 81.3%; in the experiment with SN12C renal, 87.3%; in the experiment on UO-31 renal, 65.4%; in the experiment on TK-10 renal it was 105%; in the experiment with ACHN renal, 102%. The growth in the experiment on A498 renal is 92%; in the experiment on CCRF-CEM leukemia, 91.5%; with MOLT-4 leukemia it was 67.9%.

Values taken from PubChem BioAssay (NCI).
